The nature of assay [1]: qHTS assay to identify small molecule antagonists of the vitamin D receptor (VDR) signaling pathway - cell viability counter screen (AID 743225). Also: % is scaled to controls: 0 for no effect and ±100 for the full control effect; nearly all actives have a fitted effect of over 50% in size. In a few lines:
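Cells (VDR-UAS-bla HEK 293T) are plated, rested 4 h at 37C, dosed with compound and 3 nM final 1-alpha,25-dihydroxy vitamin D3, and incubated 16 h. Viability is taken from CellTiter-Glo luminescence in the reporter wells.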

Assay [2] is described as follows: qHTS assay to identify small molecule agonists of the NFkB signaling pathway - cell viability counter screen (AID 1159515; calls by dose curve; also: series mostly up to about 61 µM; % is scaled to controls: 0 for no effect and ±100 for the full control effect; nearly all actives have a fitted effect of over 55% in size). In a few lines: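 NFkB-bla ME-180 cells, 2,000/well, plated overnight at 37 C; compound added for 5 hr at 37 C. Viability read in the same wells as the bla reporter, by CellTiter-Glo luminescence after 30 min at room temperature.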
Background: qHTS replaces the single test concentration by a dilution series.

Assay [3] in a line: qHTS assay to identify small molecule agonists of the endoplasmic reticulum stress response signaling pathway (AID 1159516; active = well fitted activation curve with a large enough effect in the signal ratio in the repeat runs, not every such curve was filed as active; the % refers to the signal ratio; also: % is scaled to controls: 0 for no effect and ±100 for the full control effect). A digest of the protocol: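 CellSensor ESRE-bla HeLa cells, 1,500 per well, plated overnight, then exposed to compounds for 5 hr at 37 C. Beta-lactamase reporter read with LiveBLAzer B/G FRET substrate after 2 hr at room temperature, 405 nm excitation, 460 and 530 nm emission.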

Assay [4] in a line: qHTS assay to identify small molecule agonists of the endoplasmic reticulum stress response signaling pathway - cell viability counter screen (AID 1159517; calls by dose curve;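 also: HeLa cells carrying an ER stress response element beta-lactamase reporter; series mostly up to about 61 µM; % is scaled to controls: 0 for no effect and ±100 for the full control effect; nearly all actives have a fitted effect of over 50% in size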). A digest of the protocol:
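ESRE-bla HeLa cells, 1,500 per well, seeded overnight then treated with compounds for 5 hr at 37 C. After the beta-lactamase read, viability in the same wells is measured by CellTiter-Glo luminescence after 30 min at room temperature.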

The nature of assay [5]: qHTS assay to identify small molecule antagonists of the retinoid-related orphan receptor gamma (ROR-gamma) signaling pathway - cell viability counter screen (AID 1159520). Also: % is scaled to controls: 0 for no effect and ±100 for the full control effect; nearly all actives have a fitted effect of over 50% in size. In a few lines: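 Tet-on ROR gamma CHO cells were given compounds for 2 hr, then doxycycline hyclate at 1 uM final, and incubated 16 hr at 37 C. Viability was measured as ATP content by CellTiter-Glo luminescence.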

For assay [6], the target named is Nuclear receptor ROR-gamma (Homo sapiens) (UniProt P51449). In words: qHTS assay to identify small molecule antagonists of the retinoid-related orphan receptor gamma (ROR-gamma) signaling pathway (AID 1159521;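 also: CHO cells with doxycycline inducible ROR-gamma driving an RORE luciferase reporter; top concentration of the series differs between compounds; % is scaled to controls: 0 for no effect and ±100 for the full control effect; nearly all actives have a fitted effect of over 50% in size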). A digest of the protocol: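 RORγ antagonism is scored from reduced reporter luminescence in Tet-on CHO cells. Induction used 1 uM final doxycycline hyclate for 16 h at 37 C, following a 2 h compound exposure.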

A short description of assay [7]: qHTS assay to identify small molecule agonists of the AP-1 signaling pathway - cell viability counter screen (AID 1159525; calls by dose curve; also: nearly all actives have a fitted effect of over 55% in size). A digest of the protocol: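 AP-1-bla ME-180 cells in Opti-MEM with 0.5% dialyzed FBS, compound exposure 5 h at 37 C in 15-point titration. Viability read in the same wells as ATP content by CellTiter-Glo luminescence, normalised to tetra-n-octylammonium bromide and DMSO controls.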

Assay [8] is described as follows: qHTS assay to identify small molecule agonists of the AP-1 signaling pathway (AID 1159526; calls by dose curve; also: % is scaled to controls: 0 for no effect and ±100 for the full control effect).
Assay [9] has as its target Retinoic acid receptor RXR-alpha (Homo sapiens) (UniProt P19793). The experiment in a line: qHTS assay to identify small molecule agonists of the RXR signaling pathway (AID 1159527; calls by dose curve; also: % is scaled to controls: 0 for no effect and ±100 for the full control effect; nearly all actives have a fitted effect of over 35% in size). A digest of the protocol: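 qHTS of the Tox21 10K library in GeneBLAzer RXR-alpha HEK 293T cells carrying a beta-lactamase reporter […]; 16 hr treatment, 9-cis retinoic acid as agonist control, FRET read-out.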

The nature of assay [10]: qHTS assay to identify small molecule agonists of the RXR signaling pathway - cell viability counter screen (AID 1159529). Also: nearly all actives have a fitted effect of over 50% in size. Also: potency is read from the fitted curve at half-maximal effect. As to activity change, negative = cytotoxicity: series mostly up to about 77 µM; % is scaled to controls: 0 for no effect and ±100 for the full control effect. In a few lines: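 Cell viability is measured by CellTiter-Glo luminescence, 30 min at room temperature, in wells already read for beta-lactamase. Engineered HEK 293T cells (RXR-alpha-UAS-bla) are dosed 16 hr at 37 C. Tetraoctyl ammonium bromide serves as positive control.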

A short description of assay [11]: qHTS assay to identify small molecule antagonists of the retinoid acid receptor (RAR) signaling pathway - cell viability counter screen (AID 1159551). Also: % is scaled to controls: 0 for no effect and ±100 for the full control effect; nearly all actives have a fitted effect of over 35% in size. A digest of the protocol:
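C3RL4 RARE-luciferase cells, 1,000/well, incubated overnight, then dosed with compound plus 1 uM retinol (final). After 6 hr at 37 C, viability read by CellTiter-Glo ATP luminescence following 30 min at room temperature.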

Assay [12] in a line: qHTS assay to identify small molecule agonists of the retinoic acid receptor (RAR) signaling pathway (AID 1159553). Also: % is scaled to controls: 0 for no effect and ±100 for the full control effect. In a few lines:
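C3RL4 RARE-luciferase cells were seeded at 1,000/well and grown overnight at 37 C, then exposed to compounds for 6 hr at 37 C, 5% CO2. Luciferase reagent was added and luminescence was read after 30 min at room temperature.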

Assay [13] is described as follows: qHTS assay to identify small molecule antagonists of the estrogen related receptor (ERR) signaling pathway from Tox21 library - cell viability counter screen (AID 1224834). Also: % is scaled to controls: 0 for no effect and ±100 for the full control effect; nearly all actives have a fitted effect of over 30% in size. In a few lines: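 ERR reporter cells, 2,000 per well, rested 6 h, then exposed to compound in DMSO for 17.5 hours at 37 C. Viability read as fluorescence after 30 min with CellTiter-Fluor.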

Assay [14] can be described thus: qHTS assay to identify small molecule antagonists of the retinoic acid receptor (RAR) signaling pathway (AID 1159552). A digest of the protocol: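 Quantitative HTS in C3RL4 RARE-luciferase reporter cells. Compounds were added with 1 uM (final) retinol; luminescence was read after 6 hr.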

This note sets out measurements from PubChem BioAssay (Tox21).

Records with an inconclusive call do not appear. Values without a mark were called inactive. Activity calls are given as the source filed them. Unless noted, calls follow the shape of the dose curve; as a rule, active = well fitted curve in the direction sought with a large enough effect in the repeat runs; inconclusive = weak or mixed curves; inactive = no such curve, though single readings can be large; an effect the other way counts as inactive or inconclusive.

Chain of Retinoic acid receptor RXR-alpha (Homo sapiens) (P19793 whole entry, looked up): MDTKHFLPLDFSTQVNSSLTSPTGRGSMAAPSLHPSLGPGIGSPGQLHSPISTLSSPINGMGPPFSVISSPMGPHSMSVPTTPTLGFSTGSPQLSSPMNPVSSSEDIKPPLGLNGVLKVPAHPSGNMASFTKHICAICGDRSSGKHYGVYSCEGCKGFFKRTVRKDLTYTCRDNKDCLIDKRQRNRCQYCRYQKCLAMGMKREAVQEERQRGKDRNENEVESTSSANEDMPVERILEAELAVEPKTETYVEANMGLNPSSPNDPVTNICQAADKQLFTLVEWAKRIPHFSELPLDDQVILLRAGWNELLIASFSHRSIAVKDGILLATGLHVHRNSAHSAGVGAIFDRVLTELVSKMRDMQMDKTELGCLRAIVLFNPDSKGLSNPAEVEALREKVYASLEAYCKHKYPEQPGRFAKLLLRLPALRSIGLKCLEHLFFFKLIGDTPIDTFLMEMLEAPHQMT

Take `CCCCN1C=CN(C)C1`: the compound was classed as inactive in assay [1], in assay [2], in assay [3] and in [4]. The activity, negative = cytotoxicity in [5] was 1.65% [at 19 µM]. The activity change, negative = inhibition in assay [6] is 11.4% [at 19 µM]. Further, the viability change, negative = cytotoxic in assay [7] is 3.01% [at 15.8 µM]. The results for the activation in [8] and in [9] were -8.87% [at 15.8 µM] and 3.97% [at 15.8 µM], respectively. The activity change, negative = cytotoxicity was -11.3% [at 15.8 µM] in [10] and 1.26% [at 19 µM] in [11]. The Potency result in assay [12] was “inactive”.
For `COc1ccccc1OCC1CNC(=O)O1` (configuration not stated), the outcome in assay [1], in assay [2], in assay [3], in [4], in assay [5] and in assay [7] was inactive. Besides, the call in assay [8] and in assay [11] was inactive. Further, the Potency result in [6], in assay [9], in [10] and in [13] was “inactive” in each case.
For the compound `Cc1ccnc(NS(=O)(=O)c2ccc(N)cc2)n1`, the result in assay [1], in [2], in assay [3], in assay [4], in assay [5] and in [7] was inactive. Moreover, the outcome in assay [8] and in assay [11] was inactive. The Potency entry in assay [6], in assay [9], in [10] and in assay [13] was “inactive” throughout.
Take `COc1cc(-c2ccc(=O)[nH]n2)ccc1OC(F)F`: the outcome in [1], in [2], in [3], in [4], in assay [5] and in assay [7] was inactive. Further, the compound was classed as inactive in assay [8] and in assay [11]. Besides, the Potency entry in assay [6], in assay [9], in assay [10] and in assay [12] was “inactive” each time.
Regarding `CCCCCCCCCCCCSC`, the compound was called inactive in assay [1], in [2], in assay [3], in [4], in [5] and in assay [7]. The call in [8] and in assay [11] was inactive. Further, the Potency result in assay [6], in assay [9], in assay [10] and in assay [13] was “inactive” throughout.
For `CCC(C(=O)NC(=O)NC(C)=O)c1ccccc1` (configuration not stated), the outcome in assay [2], in [3], in assay [4], in assay [5], in [7] and in [8] was inactive. Moreover, the outcome in [11] was inactive. For the same compound, the Potency entry in assay [6], in [9], in assay [10] and in [13] was “inactive” throughout.
On to `O=S(=O)(O)c1cccc2ccccc12`, for which the outcome in assay [2], in [3], in assay [4], in assay [5], in assay [7] and in assay [8] was inactive. Also, the call in assay [11] was inactive. The Potency result in [6], in assay [9], in [10] and in assay [13] was “inactive” each time.
For the compound `CC(=O)c1cnccn1`, the result in [2], in [3], in assay [4], in assay [5], in assay [7] and in [8] was inactive. In addition, in assay [11], the result was inactive. Also, the Potency result in assay [6], in [9], in [14] and in assay [13] was “inactive” throughout.
Take `C=C(C)C(=O)OCCOCCOCCOCCOC(=O)C(=C)C`: the call in [2], in [3], in [4], in assay [5], in [7] and in assay [8] was inactive. Besides, the Potency entry in assay [6], in [9], in assay [10], in assay [14] and in assay [13] was “inactive” throughout.
For `CCN(C=O)CC`, the call in assay [1], in [2], in assay [3], in [4], in assay [5] and in [7] was inactive. Further, the compound was classed as inactive in [8] and in assay [11]. The Potency result in [6], in assay [9] and in assay [13] was “inactive” each time. In assay [10], the Potency was 50.3 µM (active).
For `N[C@H](C(=O)O)[C@@H](O)c1ccc(O)c(O)c1`, the compound was called inactive in assay [1], in assay [2], in assay [3], in assay [4], in assay [5] and in assay [7]. In addition, the call in assay [8] was inactive. Further, the Potency entry in assay [6], in assay [9], in assay [10] and in assay [13] was “inactive” each time.
